Among the data in PubChem BioAssay (NCI) are growth inhibition values, retold here.

The structures appear in SMILES notation. The panel holds about 79,000 compounds, 15% with a hit somewhere; the sample as a whole holds those more often. A number with no mark means an inactive call. Calls of active or inactive are those of the source. Cut-off read from the data, not from the text of the source: active = growth inhibition above about 70%; inactive = the rest.

The nature of assay [1]: NCI Yeast Anticancer Drug Screen. Data for the rad50 strain (AID 155).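 Note: 0% = growth of vehicle-only cultures of the same strain.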 The note with it: S. cerevisiae rad50 strain growth inhibition, stronger effect = higher value. An outline of the steps: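 Relative growth inhibition (compound vs vehicle) was measured in yeast with a defined repair-gene alteration.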
Assay [2] can be described thus: NCI Yeast Anticancer Drug Screen. Data for the mec2-1 strain (AID 157). The conditions noted are these: S. cerevisiae mec2-1 strain, stronger effect = higher value. The essentials:
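Using mec2-1 yeast: add compound, measure growth, express inhibition versus vehicle-treated cultures.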

The nature of assay [3]: NCI Yeast Anticancer Drug Screen. Data for the sgs1 mgt1 strain (AID 161).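 Note: 0% = growth of cultures given vehicle only.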 The conditions noted are these: S. cerevisiae sgs1 mgt1 strain, stronger effect = higher value. The essentials: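 This yeast growth screen uses a strain with defined DNA-repair lesions; compound-treated growth is compared with vehicle-treated growth.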
Assay [4] in a line: NCI Yeast Anticancer Drug Screen. Data for the cln2 rad14 strain (AID 165).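 Note: 0% = growth equal to vehicle treated cultures.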 The conditions noted are these: S. cerevisiae cln2 rad14 strain, stronger effect = higher value. An outline of the steps:
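Yeast strain cln2 rad14, bearing defects in cell cycle control and DNA repair, serves as the test system; values reflect growth inhibition compared with vehicle.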

The nature of assay [5]: NCI Yeast Anticancer Drug Screen. Data for the mlh1 rad18 strain (AID 175). The note with it: S. cerevisiae mlh1 rad18 strain growth inhibition, stronger effect = higher value. An outline of the steps: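 Steps: expose repair-defective yeast to compound; measure growth; express inhibition against vehicle-treated controls.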
Assay [6] in a line: NCI Yeast Anticancer Drug Screen. Data for the bub3 strain (AID 167). The note with it: S. cerevisiae bub3 mutant strain, stronger effect = higher value. An outline of the steps:
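Screening used yeast with an engineered genetic alteration affecting cell cycle control. Compound-exposed cultures were compared with vehicle cultures, and reduced growth was taken as inhibition.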

Setting [7] is: at 5.0 µM (retest, dose inferred, filed as 0.5).
The mark [8] stands for this setting: at 50.0 µM (retest, dose inferred, filed as 5.0).

As to `CCCCCCCCCCCC[S+](C)CC(=O)[O-]` (centres undefined), the growth inhibition in assay [1] (setting [7]) was 20%; in assay [1] (setting [8]) it was 74% (active); in assay [1] (at 50.0 µM), 23.2%; in assay [2] (setting [7]), 5%; in assay [2] (setting [8]), 70% (active); in assay [2] (at 50.0 µM), 48.8%. The growth inhibition in assay [3] (setting [7]) was -2%; in assay [3] (setting [8]), 78% (active); in assay [3] (at 50.0 µM), 39.5%; in assay [4] (setting [7]), 11%; in assay [4] (setting [8]), 64%; in assay [4] (at 50.0 µM), 72% (active). Further, the growth inhibition in assay [5] (setting [7]) is 10%; in assay [5] (setting [8]), 41%; in assay [5] (at 50.0 µM), 72.8% (active).

Take `c1ccc(-c2nc(N=C3N=c4ccccc4=N3)[nH]c2-c2ccccn2)nc1`: the growth inhibition in assay [1] (setting [7]) is 59%; in assay [1] (setting [8]) it was 96% (active); in assay [1] (at 50.0 µM) it was 75.1% (active); in assay [2] (setting [7]), 54%; in assay [2] (setting [8]) it was 97% (active); in assay [2] (at 50.0 µM) it was 77.8% (active). Moreover, the growth inhibition in assay [3] (setting [7]) was 36%; in assay [3] (setting [8]) it was 84% (active); in assay [4] (setting [7]) it was 49%; in assay [4] (setting [8]), 93% (active); in assay [6] (setting [7]) it was 58%; in assay [6] (setting [8]), 80% (active). Also, the growth inhibition in assay [5] (setting [7]) was 49%; in assay [5] (setting [8]), 98% (active); in assay [5] (at 50.0 µM) it was 75.5% (active).

For `O=C(c1ccccc1)C(O)C(Br)(CBr)c1ccccc1` (centres undefined), the growth inhibition in assay [1] (setting [7]) is 19%; in assay [1] (setting [8]) it was 97% (active); in assay [1] (at 50.0 µM), 90.7% (active); in assay [2] (setting [7]), 11%; in assay [2] (setting [8]), 98% (active); in assay [2] (at 50.0 µM), 94.5% (active). The growth inhibition in assay [3] (setting [7]) was 4%; in assay [3] (setting [8]), 98% (active); in assay [3] (at 50.0 µM) it was 97.3% (active); in assay [4] (setting [7]), 15%; in assay [4] (setting [8]) it was 82% (active); in assay [4] (at 50.0 µM) it was 94.8% (active). Also, the growth inhibition in assay [6] (setting [7]) is 2%; in assay [6] (setting [8]), 98% (active); in assay [6] (at 50.0 µM), 96.8% (active); in assay [5] (setting [7]) it was 6%; in assay [5] (setting [8]) it was 97% (active); in assay [5] (at 50.0 µM), 93.7% (active).

As for `Cc1ccc(Nc2n[nH]c(=S)s2)cc1F`, the growth inhibition in assay [1] (setting [7]) is 37%; in assay [1] (setting [8]), 90% (active); in assay [1] (at 50.0 µM), 85.8% (active); in assay [2] (setting [7]) it was 46%; in assay [2] (setting [8]) it was 93% (active); in assay [2] (at 50.0 µM), 78.2% (active). In addition, the growth inhibition in assay [3] (setting [7]) is 8%; in assay [3] (setting [8]), 79% (active); in assay [4] (setting [7]), 49%; in assay [4] (setting [8]), 80% (active); in assay [6] (setting [7]), 28%; in assay [6] (setting [8]), 80% (active). The growth inhibition was 27% in assay [5] (setting [7]), 84% (active) in assay [5] (setting [8]) and 77.2% (active) in assay [5] (at 50.0 µM).

For the compound `COC(=O)[C@]1(C)CCC[C@]2(C)c3ccc(C(C)C)cc3C(=O)[C@@H](Br)[C@@H]12`, the growth inhibition in assay [1] (setting [7]) was 0%; in assay [1] (setting [8]), 9%; in assay [1] (at 50.0 µM) it was 74.2% (active); in assay [2] (setting [7]), -2%; in assay [2] (setting [8]), 46%; in assay [2] (at 50.0 µM), 51.9%. Further, the growth inhibition in assay [3] (setting [7]) was 3%; in assay [3] (setting [8]) it was 58%; in assay [3] (at 50.0 µM) it was 63.5%; in assay [6] (setting [7]), 2%; in assay [6] (setting [8]), 52%; in assay [6] (at 50.0 µM), 82.4% (active). In addition, the growth inhibition in assay [5] (setting [7]) was -11%; in assay [5] (setting [8]) it was 49%; in assay [5] (at 50.0 µM), 71.8% (active).

Consider `COC(=O)C(=[N+]=[N-])C(=O)c1ccc([N+](=O)[O-])o1`, for which the growth inhibition in assay [1] (setting [7]) is 32%; in assay [1] (setting [8]) it was 98% (active); in assay [1] (at 50.0 µM), 56.1%; in assay [2] (setting [7]), 10%; in assay [2] (setting [8]), 99% (active); in assay [2] (at 50.0 µM), 55.5%. Besides, the growth inhibition in assay [3] (setting [7]) is 18%; in assay [3] (setting [8]) it was 98% (active); in assay [3] (at 50.0 µM), 51.8%; in assay [4] (setting [7]) it was 8%; in assay [4] (setting [8]), 99% (active); in assay [4] (at 50.0 µM) it was 98.5% (active). In addition, the growth inhibition was 6% in assay [6] (setting [7]); 99% (active) in assay [6] (setting [8]); 48.5% in assay [6] (at 50.0 µM); 25% in assay [5] (setting [7]); 99% (active) in assay [5] (setting [8]); 98.7% (active) in assay [5] (at 50.0 µM).

As to `Oc1ccc2ccccc2c1N=Nc1nccs1`, the growth inhibition was 27% in assay [1] (setting [7]); 69% in assay [1] (setting [8]); 82.8% (active) in assay [1] (at 50.0 µM); 51% in assay [2] (setting [7]); 92% (active) in assay [2] (setting [8]); 91.1% (active) in assay [2] (at 50.0 µM). The growth inhibition in assay [3] (setting [7]) was 98% (active); in assay [3] (setting [8]) it was 90% (active); in assay [4] (setting [7]), 74% (active); in assay [4] (setting [8]), 86% (active); in assay [6] (setting [7]), 96% (active); in assay [6] (setting [8]), 85% (active). The growth inhibition in assay [5] (setting [7]) was 36%; in assay [5] (setting [8]), 77% (active); in assay [5] (at 50.0 µM) it was 77.8% (active).

As for `CCCC[n+]1c(/C=C\c2c(OC)cc(OC)cc2OC)ccc2ccccc21`, the growth inhibition is 64% in assay [1] (setting [7]); 97% (active) in assay [1] (setting [8]); 88.8% (active) in assay [1] (at 50.0 µM); 61% in assay [2] (setting [7]); 99% (active) in assay [2] (setting [8]); 90.8% (active) in assay [2] (at 50.0 µM). Further, the growth inhibition is 67% in assay [3] (setting [7]); 99% (active) in assay [3] (setting [8]); 91.7% (active) in assay [3] (at 50.0 µM); 56% in assay [4] (setting [7]); 99% (active) in assay [4] (setting [8]); 89.7% (active) in assay [4] (at 50.0 µM). Also, the growth inhibition in assay [6] (setting [7]) is 86% (active); in assay [6] (setting [8]) it was 98% (active); in assay [6] (at 50.0 µM), 90.1% (active); in assay [5] (setting [7]) it was 44%; in assay [5] (setting [8]) it was 97% (active); in assay [5] (at 50.0 µM), 88% (active).

On to `CCCCN(CCCC)CCCCCCCCCCO`, for which the growth inhibition in assay [1] (setting [7]) is -2%; in assay [1] (setting [8]), -2%; in assay [1] (at 50.0 µM), 45.4%; in assay [2] (setting [7]), -1%; in assay [2] (setting [8]) it was 1%; in assay [2] (at 50.0 µM) it was 36.2%. For the same compound, the growth inhibition is 1% in assay [3] (setting [7]); 1% in assay [3] (setting [8]); 52.6% in assay [3] (at 50.0 µM); 3% in assay [6] (setting [7]); 7% in assay [6] (setting [8]); 70% (active) in assay [6] (at 50.0 µM). Besides, the results for the growth inhibition in assay [5] (setting [7]), in assay [5] (setting [8]) and in assay [5] (at 50.0 µM) were -1%, -1% and 25.4%, respectively.

For `CCC[CH2][Sn]([CH2]CCC)([CH2]CCC)[O]C(=O)C(OC(C)=O)c1ccccc1` (centres undefined), the growth inhibition in assay [1] (setting [7]) is 99% (active); in assay [1] (setting [8]) it was 99% (active); in assay [1] (at 50.0 µM), 91.5% (active); in assay [2] (setting [7]), 99% (active); in assay [2] (setting [8]) it was 99% (active); in assay [2] (at 50.0 µM) it was 92.2% (active). Also, the growth inhibition was 99% (active) in assay [3] (setting [7]); 99% (active) in assay [3] (setting [8]); 91.5% (active) in assay [3] (at 50.0 µM); 99% (active) in assay [6] (setting [7]); 99% (active) in assay [6] (setting [8]); 90.2% (active) in assay [6] (at 50.0 µM). Besides, the growth inhibition in assay [5] (setting [7]) was 100% (active); in assay [5] (setting [8]), 100% (active); in assay [5] (at 50.0 µM) it was 91% (active).

In the case of `S=C=Nc1ccc(N2CCOCC2)cc1`, the growth inhibition in assay [1] (setting [7]) is 96% (active); in assay [1] (setting [8]), 99% (active); in assay [1] (at 50.0 µM), 99.3% (active); in assay [2] (setting [7]), 31%; in assay [2] (setting [8]) it was 100% (active); in assay [2] (at 50.0 µM) it was 99.7% (active). The growth inhibition in assay [3] (setting [7]) is 41%; in assay [3] (setting [8]) it was 99% (active); in assay [3] (at 50.0 µM) it was 99.7% (active); in assay [4] (setting [7]), 10%; in assay [4] (setting [8]), 99% (active); in assay [4] (at 50.0 µM), 96.3% (active). The growth inhibition in assay [5] (setting [7]) is 33%; in assay [5] (setting [8]), 99% (active); in assay [5] (at 50.0 µM), 99.2% (active).
